# Reference: PubChem BioAssay (NCATS)
# Results filed as inconclusive are left out. A call without a number means that no potency is given here. Activity calls are given as the source filed them. Calls follow the shape of the dose curve; as a rule, active = well fitted curve in the direction sought with a large enough effect in the signal ratio; inconclusive = small, poorly fitted or top-dose-only effect, or a change in a side signal; inactive = no such curve, though single readings can be large or run the other way; the % refers to the signal ratio.
# Molecular target: Tumor necrosis factor (Homo sapiens) (UniProt P01375)
# Sequence (P01375 whole entry, looked up): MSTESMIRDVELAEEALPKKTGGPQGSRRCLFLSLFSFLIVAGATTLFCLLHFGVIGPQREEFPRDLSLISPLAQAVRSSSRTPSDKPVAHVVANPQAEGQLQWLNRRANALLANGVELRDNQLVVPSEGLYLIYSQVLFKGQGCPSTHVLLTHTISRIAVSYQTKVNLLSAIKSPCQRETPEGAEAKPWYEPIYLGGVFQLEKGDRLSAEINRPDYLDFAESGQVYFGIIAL
# Test: qHTS assay to identify small molecules that stimulate Tumor Necrosis Factor-alpha (TNF-alpha) secretion (AID 651757)
# Details: Human cells, HTRF 665/615 ratio; series mostly up to 92.2 µM
# Excerpt: National Center for Advancing Translational Sciences [NCATS]
# NIH Chemical Genomics Center [NCGC]
# National Institutes of Environmental Health Sciences [NIEHS]
# National Toxicology Program [NTP]
# Tumor Necrosis Factor-alpha (TNF-alpha), a secreted cytokine, plays an important role in inflammatory diseases and immune disorders. TNF-alpha, a 17 kDa cytokine, is mainly secreted by activated macrophages and monocytes in response to several inflammatory and immunological stimuli. To study the effect of environmental chemicals on TNF-alpha secretion, a homogeneous TNF-alpha assay was developed using Time Resolved fluorescence (HTRF) technology based on Time Resolved Fluorescent Resonance Energy Transfer (TR-FRET) (Leister et al., Current Chemical Genomics, 5:21-29, 2011). This assay allows measuring TNF-alpha secreted from the cells in a 1536-well plate format.
# THP-1 cells were dispensed at 3000 cells/5ul/well in 1536-well white solid plates. After addition of 23 nl of compound, positive controls and DMSO only, the assay plates were incubated at 37 C for 17 hrs, followed by addition of 5 uLof mixture of cryptate labeled and XL665 labeled anti-TNF-alpha antibodies. After the assay plates were incubated at room temperature for 3 hr, the plates were measured by an EnVision plate reader.
row,Structure (SMILES),Potency
1,NS(=O)(=O)O,inactive
2,Cc1cscn1,inactive
3,COC(=O)c1ccccc1,inactive
4,Cc1ccc(C)c(O)c1,inactive
5,NC(=O)c1ccccc1[N+](=O)[O-],inactive
6,CCCCC=O,inactive
7,Nc1cc([N+](=O)[O-])ccc1C(=O)O,inactive
8,CC(C)N=C=NC(C)C,inactive
9,CCNc1ccccc1,inactive
10,ON=C1CCCCC1,inactive
11,COCCOC(=O)c1ccccc1C(=O)OCCOC,inactive
12,CCCCC/C=C/C=C/C=O,inactive
13,CCCOCC(C)O (stereo not given),inactive
14,CO[Si](CCCNCCC[Si](OC)(OC)OC)(OC)OC,inactive
15,Nc1ccc([N+](=O)[O-])c(N)c1,inactive
16,C/C=C1\CC2C=CC1C2 (stereo not given),inactive
17,O=[N+]([O-])c1cc(C(F)(F)F)ccc1Cl,inactive
18,NC(=O)c1cccc([N+](=O)[O-])c1,inactive
19,NC(=O)/N=N/C(N)=O,inactive
20,COC(=O)CCC(=O)OC,inactive

row,Structure (SMILES),Potency
1,Clc1ccccn1,inactive
2,Cc1cc(C)c(N)cc1C,inactive
3,CC=C(Cl)Cl,inactive
4,O=C(O)CNC(=O)c1ccc([N+](=O)[O-])cc1,inactive
5,CCCCCCC=O,inactive
6,Nc1ccc(Cl)cc1[N+](=O)[O-],inactive
7,CCCCCCCCCCCCC1CO1 (stereo not given),inactive
8,O=Cc1ccc(Cl)cc1,inactive
9,O=C(O)c1ccc(Cl)cc1Cl,inactive
10,O=C(O)c1ccccc1C(=O)O,inactive
11,C=Cc1ccccn1,inactive
12,[O-]/[N+](=N\O)c1ccccc1,inactive
13,C=C(C)C(=O)OCCCCCCCCCC,inactive
14,OCCO,inactive
15,CC(=O)OC(C)=O,inactive
16,Cc1cccc2cccnc12,inactive
17,C=C(C)C1CC=C(C)C(OC(C)=O)C1 (stereo not given),inactive
18,c1ccsc1,inactive
19,CCCCC(=O)N(C)C,inactive
20,C=C(C)C(=O)OC,inactive
